In the antibiotic and cytotoxicity screens of Wong et al. (2023) one finds cytotoxicity call data, which are given here for 69 compounds.

The campaign covered roughly 39,000 compounds. About 3,300 (8.5%) were called active. This is one part of a sample in which actives are shown more often than they occur.

This experiment relates to HepG2. Put plainly: cytotoxicity call (relative viability < 0.9). To be noted: 10 µM.
For `O=C(N/N=C/[C@H](O)[C@@H](O)[C@H](O)[C@H](O)CO)c1ccccc1O`, the cytotoxicity call is “inactive”.

On to `Cc1ccc(S(=O)(=O)Nc2ccc3c(c2)CC(=O)N([C@H](C)CO)C[C@H](C)[C@@H](CN(C)S(=O)(=O)c2cccs2)O3)cc1`, for which the cytotoxicity call is “inactive”.

On to `C[C@@H]1CN([C@H](C)CO)C(=O)c2cc(NC(=O)Nc3ccc(C(F)(F)F)cc3)ccc2O[C@@H](C)CCCCO[C@H]1CN(C)C(=O)C1CCCCC1`, for which the cytotoxicity call was “inactive”.

With `COc1ccc(-c2coc3c(OC)c(OC)cc(O)c3c2=O)cc1`, the cytotoxicity call is “inactive”.

In the case of `COC(=O)c1cn(-c2cccc(N)c2)nn1`, the cytotoxicity call is “inactive”.

In the case of `Cc1ccc(S(=O)(=O)Nc2ccc3c(c2)CC(=O)N([C@@H](C)CO)C[C@H](C)[C@@H](CN(C)Cc2ccc(Cl)c(Cl)c2)O3)cc1`, the cytotoxicity call was “inactive”.

Turning to `OC[C@@H]1CC[C@@H]2O[C@H](CCc3ccc(C#Cc4ccccc4)cc3)[C@@H](n3cc(-c4ccccc4)nn3)C[C@@H]2O1`, the cytotoxicity call is “active”.

For `O=C(C[C@@H]1CC[C@H]2[C@@H](COC[C@@H](O)CN2S(=O)(=O)c2ccc(Cl)cc2)O1)N[C@@H]1CCN(Cc2ccccc2)C1`, the cytotoxicity call was “inactive”.

Consider `C[C@@H]1CN([C@@H](C)CO)C(=O)c2cc(NC(=O)Nc3cccc4ccccc34)ccc2O[C@@H](C)CCCCO[C@H]1CN(C)Cc1ccncc1`, for which the cytotoxicity call was “inactive”.

`COc1ccc(NC(=O)Nc2ccc3c(c2)CC(=O)N([C@H](C)CO)C[C@@H](C)[C@@H](CN(C)S(=O)(=O)c2cn(C)cn2)O3)cc1`: the cytotoxicity call is “inactive”.

On to `C[C@@H]1CCCCO[C@H](CN(C)S(=O)(=O)c2ccccc2)[C@H](C)CN([C@@H](C)CO)C(=O)c2cc(NC(=O)Nc3ccccc3)ccc2O1`, for which the cytotoxicity call is “inactive”.

In the case of `O=C(C[C@@H]1CC[C@H]2[C@@H](COC[C@@H](O)CN2C(=O)c2ccccc2F)O1)N1CCN(c2ccccc2)CC1`, the cytotoxicity call is “inactive”.

For the compound `Cc1ccc(S(=O)(=O)N(C)C[C@H]2Oc3ccc(NC(=O)Nc4cccc5ccccc45)cc3CC(=O)N([C@@H](C)CO)C[C@@H]2C)cc1`, the cytotoxicity call was “inactive”.

In the case of `C[C@@H]1CN([C@@H](C)CO)C(=O)c2cccc(NC(=O)Nc3ccc4c(c3)OCO4)c2O[C@@H]1CN(C)Cc1ccc(C(F)(F)F)cc1`, the cytotoxicity call was “inactive”.

Turning to `C[C@@H]1CN([C@H](C)CO)C(=O)c2cc(NC(=O)Cc3ccccc3)ccc2O[C@@H]1CN(C)C(=O)Nc1cccc2ccccc12`, the cytotoxicity call is “inactive”.

Consider `C[C@H]1CN([C@@H](C)CO)C(=O)c2cccc(NC(=O)c3nc4ccccc4s3)c2O[C@@H]1CN(C)CC1CCCCC1`, for which the cytotoxicity call is “inactive”.

Turning to `C[C@H](CO)N1C[C@H](C)[C@H](CN(C)C(=O)Nc2cccc3ccccc23)Oc2ncc(-c3cc4ccccc4o3)cc2C1=O`, the cytotoxicity call was “inactive”.

As for `C[C@@H]1CN([C@H](C)CO)S(=O)(=O)c2ccc(C#CCN(C)C)cc2O[C@H]1CN(C)C(=O)Nc1ccccc1F`, the cytotoxicity call is “inactive”.

With `C[C@H](CO)N1C[C@H](C)[C@@H](CN(C)C(=O)NC2CCCCC2)Oc2ccc(NS(C)(=O)=O)cc2CC1=O`, the cytotoxicity call was “inactive”.

Turning to `Cc1ccc(S(=O)(=O)Nc2ccc3c(c2)CC(=O)N([C@@H](C)CO)C[C@@H](C)[C@H](CN(C)Cc2ccc(Oc4ccccc4)cc2)O3)cc1`, the cytotoxicity call is “inactive”.

With `C[C@H](CO)N1C[C@H](C)[C@@H](CN(C)C(=O)Nc2cccc3ccccc23)Oc2c(NC(=O)CCCCCC(=O)Nc3ccccc3N)cccc2C1=O`, the cytotoxicity call is “inactive”.

Take `CC(C)NC(=O)N(C)C[C@@H]1Oc2ncc(-c3ccc(C(=O)N(C)C)cc3)cc2C(=O)N([C@H](C)CO)C[C@@H]1C`: the cytotoxicity call was “inactive”.

As to `C[C@H](CO)N1C[C@H](C)[C@@H](CN(C)C(=O)C2CCCCC2)OCCCC[C@H](C)Oc2ccc(NC(=O)Nc3ccc(C(F)(F)F)cc3)cc2C1=O`, the cytotoxicity call was “inactive”.

Regarding `COc1ccc([Si](C)(C)[C@H]2[C@H](CCOC(=O)NCCCCCC(=O)NO)O[C@@]3(C(=O)N(Cc4ccccc4)c4ccc(I)cc43)[C@@H]2C)cc1`, the cytotoxicity call is “inactive”.

In the case of `C[C@H]1CN([C@@H](C)CO)C(=O)c2cc(NC(=O)Nc3cccc4ccccc34)ccc2O[C@@H]1CN(C)Cc1ccc(C(F)(F)F)cc1`, the cytotoxicity call was “inactive”.

Turning to `CCCNC(=O)N1C[C@]2(CN(C2)S(=O)(=O)c2ccccc2)c2c(n(c3cc(ccc23)OC)C)[C@@H]1CO`, the cytotoxicity call was “inactive”.

`C[C@H]1CN([C@@H](C)CO)C(=O)Cc2cc(NC(=O)Nc3cccc4c3CCCC4)ccc2O[C@H]1CN(C)S(=O)(=O)c1ccc(Oc2ccccc2)cc1`: the cytotoxicity call is “active”.

Regarding `Cc1noc(C)c1S(=O)(=O)Nc1ccc2c(c1)CC(=O)N([C@H](C)CO)C[C@H](C)[C@@H](CN(C)S(=O)(=O)c1ccc(Cl)cc1)O2`, the cytotoxicity call is “inactive”.

In the case of `COc1ccc(CN(C)C[C@H]2OCCCC[C@@H](C)Oc3ccc(NS(=O)(=O)c4ccc(OC)cc4)cc3C(=O)N([C@@H](C)CO)C[C@H]2C)cc1`, the cytotoxicity call is “inactive”.

For the compound `COC1C=CC23c4cc5c(cc4CN(CC2O)C3C1)OCO5` (centres undefined), the cytotoxicity call was “inactive”.

For the compound `CCN1CCN(C2=C(NS(=O)(=O)c3ccc(Br)s3)C(=O)c3ccccc3C2=O)CC1`, the cytotoxicity call is “active”.

Take `C[C@H]1CN([C@@H](C)CO)C(=O)c2cc(NS(=O)(=O)c3ccc(F)cc3)ccc2O[C@H]1CN(C)C(=O)Nc1cccc2ccccc12`: the cytotoxicity call was “inactive”.

Consider `C[C@@H]1CN([C@H](C)CO)C(=O)c2cc(NC(=O)Nc3ccc(F)cc3)ccc2O[C@H]1CN(C)Cc1ccc(-c2ccccc2)cc1`, for which the cytotoxicity call is “inactive”.

As for `CCC(=O)Nc1cccc([C@@H](CCc2ccc(OC)c(OC)c2)OC(=O)[C@@H]2CCCCN2C(=O)C(=O)C(C)(C)CC)c1`, the cytotoxicity call was “inactive”.

Turning to `O=C(C[C@@H]1CC=CCC[C@H](Cc2ccc(F)cc2)C(=O)OC[C@H](Cc2c[nH]c3ccccc23)NC1=O)N[C@H](CO)Cc1ccccc1`, the cytotoxicity call was “active”.

As to `CN1CCN(CCO)CC1`, the cytotoxicity call was “inactive”.

`C[C@@H]1CCCCO[C@H](CN(C)Cc2ccc(Cl)c(Cl)c2)[C@@H](C)CN([C@H](C)CO)C(=O)c2cc(NC(=O)Nc3ccccc3)ccc2O1`: the cytotoxicity call was “inactive”.

As for `C[C@@H]1CN([C@H](C)CO)C(=O)Cc2cc(NC(=O)C3CCCCC3)ccc2O[C@@H]1CN(C)Cc1ccc(Oc2ccccc2)cc1`, the cytotoxicity call is “inactive”.

As for `CC(=O)N[C@@H](CCC(=O)O)C(=O)O`, the cytotoxicity call was “inactive”.

For the compound `C[C@@H]1CN([C@H](C)CO)C(=O)c2c(c3ccccc3n2C)-c2ccccc2CO[C@H]1CN(C)Cc1ccc2c(c1)OCCN2C`, the cytotoxicity call was “inactive”.

`C[C@@H]1CN([C@H](C)CO)C(=O)c2cc(NC(=O)c3ccncc3)ccc2O[C@@H](C)CCCCO[C@H]1CN(C)C(=O)Nc1cccc2ccccc12`: the cytotoxicity call was “inactive”.

On to `COc1ccc(CN(C)C[C@@H]2OCCCC[C@H](C)Oc3ccc(NC(=O)Nc4ccc(OC)cc4)cc3C(=O)N([C@H](C)CO)C[C@H]2C)cc1`, for which the cytotoxicity call is “inactive”.

Regarding `COc1ccccc1OCC(O)CO` (centres undefined), the cytotoxicity call is “inactive”.

For `C[C@H]1CN([C@@H](C)CO)C(=O)Cc2cc(NS(=O)(=O)c3ccc(F)cc3)ccc2O[C@H]1CN(C)C(=O)Nc1cccc2ccccc12`, the cytotoxicity call is “inactive”.

`COc1ccc(S(=O)(=O)Nc2ccc3c(c2)C(=O)N([C@H](C)CO)C[C@H](C)[C@@H](CN(C)S(=O)(=O)c2cccs2)O3)cc1`: the cytotoxicity call is “inactive”.

As to `C[C@@H]1CN([C@@H](C)CO)C(=O)c2cc(NC(=O)Nc3ccc4c(c3)OCO4)ccc2O[C@@H]1CN(C)Cc1ccc(-c2ccccc2)cc1`, the cytotoxicity call was “active”.

Consider `C[C@@H]1CN([C@H](C)CO)S(=O)(=O)c2ccc(C#CCN(C)C)cc2O[C@H]1CN(C)S(C)(=O)=O`, for which the cytotoxicity call is “inactive”.

On to `C[C@@H]1CC=CC[C@H](c2ccc3c(c2)OCO3)NC(=O)[C@@H](Cc2ccccc2)N(C)C(=O)c2ccccc2O1`, for which the cytotoxicity call was “active”.

On to `O=c1c(O)c(-c2ccccc2)oc2ccccc12`, for which the cytotoxicity call is “inactive”.

On to `Cc1ccc(S(=O)(=O)N(C)C[C@H]2OCCCC[C@@H](C)Oc3ccc(NC(=O)Nc4ccc(C(F)(F)F)cc4)cc3C(=O)N([C@@H](C)CO)C[C@H]2C)cc1`, for which the cytotoxicity call is “inactive”.

On to `O=C(Cc1ccc(-c2ccccc2)cc1)Nc1c(C(=O)Nc2ccc3c(c2)OCCO3)oc2ccccc12`, for which the cytotoxicity call is “inactive”.

Regarding `CC1C=CC=CC=CC=CC=CC=CC=CC(OC2OC(C)C(O)C(N)C2O)CC(O)C(C(=O)O)C(O)CC(=O)CC(O)CC(O)CC(O)CC(=O)CCCC(=O)CC(=O)OC1C(C)CC(C)C(O)CC(=O)c1ccc(N)cc1` (centres undefined), the cytotoxicity call was “active”.

Turning to `COc1ccc(S(=O)(=O)N(C)C[C@@H]2OCCCC[C@H](C)Oc3ccc(NC(=O)Nc4c(C)noc4C)cc3C(=O)N([C@H](C)CO)C[C@@H]2C)cc1`, the cytotoxicity call is “inactive”.

As for `CCN(CC)CCCCNc1ncc2cc(-c3c(Cl)cccc3Cl)c(NC(=O)NC(C)(C)C)nc2n1`, the cytotoxicity call was “active”.

Consider `Cc1cncc2cccc(S(=O)(=O)N3CC[C@H](N(C/C=C/c4ccc(Br)cc4)C/C=C/c4ccc(Br)cc4)C3)c12`, for which the cytotoxicity call is “inactive”.

`COc1ccc(CCC(=O)c2c(O)cc(O[C@@H]3O[C@H](CO)[C@@H](O)[C@H](O)[C@H]3O[C@@H]3O[C@@H](C)[C@H](O)[C@@H](O)[C@H]3O)cc2O)cc1O`: the cytotoxicity call is “inactive”.

Regarding `C[C@@H]1CN([C@@H](C)CO)C(=O)c2cc(NC(=O)c3ccccc3)ccc2O[C@@H](C)CCCCO[C@@H]1CN(C)CC1CCCCC1`, the cytotoxicity call is “inactive”.

Take `C[C@H]1CN([C@@H](C)CO)C(=O)Cc2cc(NS(=O)(=O)c3cccs3)ccc2O[C@@H]1CN(C)Cc1ccc(Cl)c(Cl)c1`: the cytotoxicity call is “inactive”.

As to `C[C@H](CO)N1C[C@H](C)[C@H](CN(C)C(=O)Nc2ccccc2)OCCCC[C@H](C)Oc2ccc(NC(=O)NC3CCCCC3)cc2C1=O`, the cytotoxicity call was “inactive”.

`Cc1c2oc3c(C)ccc(C(=O)N[C@@H]4C(=O)N[C@@H](C(C)C)C(=O)N5CCC[C@H]5C(=O)N(C)CC(=O)N(C)[C@@H](C(C)C)C(=O)O[C@@H]4C)c3nc-2c(C(=O)N[C@@H]2C(=O)N[C@@H](C(C)C)C(=O)N3CCC[C@H]3C(=O)N(C)CC(=O)N(C)[C@@H](C(C)C)C(=O)O[C@@H]2C)c(N)c1=O`: the cytotoxicity call was “active”.

For the compound `Cc1noc(C)c1NC(=O)N(C)C[C@H]1Oc2c(NS(=O)(=O)c3cn(C)cn3)cccc2C(=O)N([C@H](C)CO)C[C@@H]1C`, the cytotoxicity call is “inactive”.

For the compound `C[C@H](CO)N1C[C@H](C)[C@@H](CN(C)S(=O)(=O)c2ccc(F)cc2)Oc2ccc(NC(=O)CCCN(C)C)cc2CC1=O`, the cytotoxicity call is “inactive”.

Turning to `C[C@H](CO)N1C[C@H](C)[C@H](CN(C)Cc2ccc(-c3ccccc3)cc2)Oc2ccc(NS(=O)(=O)c3cccs3)cc2C1=O`, the cytotoxicity call was “inactive”.

For the compound `O=C(C[C@@H]1C[C@H]2c3cc(NS(=O)(=O)c4ccc(F)cc4)ccc3O[C@H]2[C@@H](CO)O1)NCc1cccc(F)c1`, the cytotoxicity call is “inactive”.

With `COc1cc(S(=O)(=O)NCCN2CCN(S(=O)(=O)c3cc(OC)c(Cl)cc3OC)CC2)c(OC)cc1Cl`, the cytotoxicity call was “inactive”.

`C[C@@H]1CN([C@@H](C)CO)C(=O)Cc2cc(NC(=O)Nc3cccc4ccccc34)ccc2O[C@@H]1CN(C)Cc1ccc(C(F)(F)F)cc1`: the cytotoxicity call is “active”.

`Cc1ccc(S(=O)(=O)NCC[C@H]2CC[C@@H](NS(=O)(=O)c3ccccc3Cl)[C@@H](CO)O2)cc1`: the cytotoxicity call is “inactive”.

Consider `CCCCN1CNC(=S)NC1`, for which the cytotoxicity call is “active”.

Take `COc1ccc(NC(=O)Nc2ccc3c(c2)CC(=O)N([C@H](C)CO)C[C@@H](C)[C@@H](CN(C)Cc2ccc(C(=O)Nc4ccccc4N)cc2)O3)cc1`: the cytotoxicity call is “active”.
